Consider four compounds from PubChem BioAssay.

The nature of assay [1]: growth inhibition of DIPG glioma cells, dose response, cell-based, SU-DIPG-XVII, MIPE5.0, CellTiter-Glo, qHTS (AID 1347060; cut-off not given, nearly all actives have AC50 up to about 26 µM;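 note: cells exposed to compound for 48 hours before viability readout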). The settings on record: SU-DIPG-XVII viability, CellTiter-Glo ATP luminescence.
A short description of assay [2]: growth inhibition of DIPG glioma cells, dose response, cell-based, SU-DIPG-IV, MIPE4.0, CellTiter-Glo, qHTS (AID 1347063; cut-off not given, nearly all actives have AC50 up to about 30 µM;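 note: compound exposure lasted 48 hours before the viability readout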). The following applies: SU-DIPG-IV viability, CellTiter-Glo ATP luminescence.
A short description of assay [3]: growth inhibition of DIPG glioma cells, dose response, cell-based, SU-DIPG-XIII, MIPE5.0, CellTiter-Glo, qHTS (AID 1347064; cut-off not given, nearly all actives have AC50 up to about 23 µM;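 note: cells exposed to compound for 48 hours before the viability read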). The settings on record: SU-DIPG-XIII viability, CellTiter-Glo ATP luminescence.
Assay [4] is described as follows: viability loss in pontine glioma line – cell-based, SU-DIPG-XXV, MIPE5.0, CellTiter-Glo, qHTS, dose response (AID 1347065; cut-off not given, nearly all actives have AC50 up to about 26 µM;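 note: cells exposed to compound for 48 hours before ATP readout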). The following applies: CellTiter-Glo ATP luminescence.
Assay [5] in a line: SU-DIPG-VI glioma cell viability, MIPE4.0 library, CellTiter-Glo luminescence, qHTS (AID 1347066; cut-off not given, nearly all actives have AC50 up to about 30 µM;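 note: cells exposed to compound for 48 hours before readout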). The settings on record: CellTiter-Glo ATP luminescence.
Assay [6] can be described thus: JHH-DIPG-1 glioma cell viability, MIPE5.0 library, CellTiter-Glo luminescence, qHTS (AID 1347067; cut-off not given, nearly all actives have AC50 up to about 26 µM;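 note: cells exposed to compound for 48 hours before readout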). The settings on record: JHH-DIPG-1 glioma viability, CellTiter-Glo ATP luminescence.
A short description of assay [7]: SU-DIPG-XXV glioma cell viability, MIPE5.0 library, qHTS (AID 1347068; cut-off not given, nearly all actives have IC50 up to about 30 µM;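 note: cells exposed to compound for 48 hours before viability readout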).
Assay [8] can be described thus: sensitizers of A549 cells to miR-34 induction, primary screen, imaging, A549 dox-inducible miR-34, nuclei and caspase counts (AID 1347080;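 active = compounds whose cell count with miR-34 switched on is under 0.7 times the count with it off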). The settings on record: A549 miR-34 inducible, Hoechst nuclei count, 48 h.
Assay [9] is described as follows: survival rescue of mitochondrial mutant cells in low glucose, primary screen, MELAS cybrids, Rieske KO mouse fibroblasts, CellTiter-Glo (AID 1508586;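 active = mean z-score across replicates of 1.96 or higher in either the MELAS or the Rieske mutant cell line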;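 note: z relative to plate mean and SD of compound and empty wells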).
Assay [10] can be described thus: modifiers of HSF1 nuclear foci, imaging, Selleck Cancer Library (AID 1347162; in the data active = plate-normalised HSF1 focus index below about 0.46). The settings on record: human cells, at 10 µM; SSMD: measured here: HSF1 foci SSMD mean; cell count: measured here: cell number; plate-normalised HSF1 focus index: stronger effect = lower value.
A short description of assay [11]: ovarian cancer cell viability with rucaparib, profiling panel, oncology-focused library, rucaparib conditional (AID 1508598). The settings on record: patient-derived ovarian cancer cells, CellTiter-Glo viability, 144 h, stronger effect = lower value.
The mark [12] stands for this setting: stronger effect = lower value, cell number ratio, induced over uninduced.
[13] abbreviates: measured here: relative caspase fold change +Dox/-Dox.
[14] abbreviates: measured here: total cells with miR-34 induction, stronger effect = lower value.
Where [15] appears, read: measured here: total cells without miR-34 induction.
Where [16] appears, read: MELAS cybrid survival, CellTiter-Glo 48 h, stronger effect = higher value.
Where [17] appears, read: Rieske KO mouse fibroblast survival, CellTiter-Glo 72 h.

Molecules are shown by their SMILES. Results filed as inconclusive are left out. Calls of active or inactive are those of the source.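 Rule for the calls, unless noted: active = normalized viability below 100% at a tested concentration; inactive = the rest.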

Regarding `Cc1cc(Nc2cc(CN3CCOCC3)c3nc(C)c(Cc4ccc(Cl)cc4F)n3n2)n[nH]1`, the AC50 is 1.32 µM (active) in [1]; 11.8 µM (active) in assay [2]; 10.5 µM (active) in assay [3]; 1.18 µM (active) in assay [4]; 23.5 µM (active) in assay [5]; 3.32 µM (active) in assay [6]. In assay [7], the IC50 was 8.33 µM (active). The results for the fold change in [8] (setting [12]) and in assay [8] (setting [13]) were 1.46 (inactive) and 0.647, respectively. Besides, the cell count is 1440 in [8] (setting [14]) and 982 in assay [8] (setting [15]). The z-score was -0.366 (inactive) in assay [9] (setting [16]) and -1.27 in assay [9] (setting [17]).

On to `COc1cc2nccc(Oc3ccc(NC(=O)Nc4cc(C)on4)c(Cl)c3)c2cc1OC`, for which the AC50 is 8.33 µM (active) in [1]; 18.7 µM (active) in assay [2]; 9.34 µM (active) in assay [3]; 5.9 µM (active) in [4]; 14.8 µM (active) in [6]. In addition, the half-maximal inhibitory concentration (IC50) in assay [7] is 9.34 µM (active). For the same compound, the fold change in assay [8] (setting [12]) was 1.35 (inactive); in assay [8] (setting [13]), 0.722. Also, the values for the cell count in assay [8] (setting [14]), in assay [8] (setting [15]) and in [10] were 2720, 2010 and 7170, respectively. In [10], the SSMD came to 3.28. Besides, the plate-normalised HSF1 focus index in [10] is 1.19 (inactive). In addition, the z-score in assay [9] (setting [16]) was -0.36 (inactive); in [9] (setting [17]) it was 0.933. Further, the viability is 115% (inactive) in assay [11] (at 0.000305 µM, OCI-C5x cells, with rucaparib 10 µM, 100% = cells with rucaparib alone); 105% (inactive) in assay [11] (at 0.000305 µM, OCI-C5x cells, without rucaparib); 104% (inactive) in [11] (at 0.000305 µM, OCI-P5x cells, with rucaparib 20 µM, 100% = cells with rucaparib alone); 96.5% (active) in [11] (at 0.000305 µM, OCI-P5x cells, without rucaparib); 109% (inactive) in assay [11] (at 0.00122 µM, OCI-C5x cells, with rucaparib 10 µM, 100% = cells with rucaparib alone); 100% (active) in assay [11] (at 0.00122 µM, OCI-C5x cells, without rucaparib). Besides, the viability in assay [11] (at 0.00122 µM, OCI-P5x cells, with rucaparib 20 µM, 100% = cells with rucaparib alone) was 101% (inactive); in [11] (at 0.00122 µM, OCI-P5x cells, without rucaparib), 94.7% (active); in assay [11] (at 0.00488 µM, OCI-C5x cells, with rucaparib 10 µM, 100% = cells with rucaparib alone), 107% (inactive); in assay [11] (at 0.00488 µM, OCI-C5x cells, without rucaparib), 106% (inactive); in assay [11] (at 0.00488 µM, OCI-P5x cells, with rucaparib 20 µM, 100% = cells with rucaparib alone) it was 92.6% (active); in [11] (at 0.00488 µM, OCI-P5x cells, without rucaparib) it was 93.9% (active). The viability is 113% (inactive) in assay [11] (at 0.0195 µM, OCI-C5x cells, with rucaparib 10 µM, 100% = cells with rucaparib alone); 96.2% (active) in assay [11] (at 0.0195 µM, OCI-C5x cells, without rucaparib); 98.1% (active) in [11] (at 0.0195 µM, OCI-P5x cells, with rucaparib 20 µM, 100% = cells with rucaparib alone); 86.6% (active) in assay [11] (at 0.0195 µM, OCI-P5x cells, without rucaparib); 113% (inactive) in assay [11] (at 0.0781 µM, OCI-C5x cells, with rucaparib 10 µM, 100% = cells with rucaparib alone); 88.6% (active) in [11] (at 0.0781 µM, OCI-C5x cells, without rucaparib). Further, the viability in assay [11] (at 0.0781 µM, OCI-P5x cells, with rucaparib 20 µM, 100% = cells with rucaparib alone) is 92.2% (active); in [11] (at 0.0781 µM, OCI-P5x cells, without rucaparib) it was 87.4% (active); in assay [11] (at 0.313 µM, OCI-C5x cells, with rucaparib 10 µM, 100% = cells with rucaparib alone), 133% (inactive); in assay [11] (at 0.313 µM, OCI-C5x cells, without rucaparib), 109% (inactive); in [11] (at 0.313 µM, OCI-P5x cells, with rucaparib 20 µM, 100% = cells with rucaparib alone), 88.2% (active); in assay [11] (at 0.313 µM, OCI-P5x cells, without rucaparib), 91.5% (active). For the same compound, the viability in [11] (at 1.25 µM, OCI-C5x cells, with rucaparib 10 µM, 100% = cells with rucaparib alone) is 138% (inactive); in assay [11] (at 1.25 µM, OCI-C5x cells, without rucaparib), 93.1% (active); in assay [11] (at 1.25 µM, OCI-P5x cells, with rucaparib 20 µM, 100% = cells with rucaparib alone), 81.9% (active); in [11] (at 1.25 µM, OCI-P5x cells, without rucaparib), 86.1% (active); in assay [11] (at 5 µM, OCI-C5x cells, with rucaparib 10 µM, 100% = cells with rucaparib alone) it was 150% (inactive); in assay [11] (at 5 µM, OCI-C5x cells, without rucaparib) it was 104% (inactive). Further, the viability in [11] (at 5 µM, OCI-P5x cells, with rucaparib 20 µM, 100% = cells with rucaparib alone) was 70.8% (active); in assay [11] (at 5 µM, OCI-P5x cells, without rucaparib), 82.8% (active).

`CN1N=C(N)c2cn([C@@H]3O[C@H](COP(=O)(O)O)[C@@H](O)[C@H]3O)c3ncnc1c23`: the AC50 in assay [1] is 0.417 µM (active); in [2], 0.372 µM (active); in [3] it was 1.66 µM (active); in assay [4], 0.105 µM (active); in assay [5] it was 0.132 µM (active).

`CC(C)c1cc(C(C)C)c(CC(=O)NS(=O)(=O)Oc2c(C(C)C)cccc2C(C)C)c(C(C)C)c1`: the AC50 in assay [1] was 10.5 µM (active); in assay [2], 20.9 µM (active); in assay [3], 13.2 µM (active); in assay [4], 9.34 µM (active); in [5], 10.5 µM (active); in [6], 11.8 µM (active). The IC50 in assay [7] was 8.33 µM (active). For the same compound, the fold change in assay [8] (setting [12]) was 0.956 (inactive); in assay [8] (setting [13]), 0.65. Also, the cell count in assay [8] (setting [14]) was determined as 5000; in [8] (setting [15]) it was 5220. In addition, the z-score was -0.406 (inactive) in [9] (setting [16]) and 0.969 in [9] (setting [17]).
